Measurements reported in the supplement of paper PMC4022240.
± gives the standard deviation.

Legend:
Test in all cases: peptide microarray binding signal (635 nm), min-max normalized on array (fraction of array maximum); higher = stronger binding
Details in all cases: peptide region: H3 1-13
[1] = target: T1, HaloTag-ATRX ADD domain (163-292)
T1 chain: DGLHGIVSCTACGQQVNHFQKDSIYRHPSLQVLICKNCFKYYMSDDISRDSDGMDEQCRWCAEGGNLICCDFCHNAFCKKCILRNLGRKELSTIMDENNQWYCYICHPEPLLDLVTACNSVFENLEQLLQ
Protocol: (§1)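 Histone 13-mer peptides were synthesized as cellulose conjugates with a C-terminal 20-atom PEG linker and printed in triplicate on nitrocellulose. The sequence given is the unmodified backbone; PTMs (Kme1/2/3, Kac, Sph/Tph, Rme/Rme2a/Rme2s, Rcit) are listed in the label and the 'peptide modifications' condition. Slides were probed at 4 °C for 1 h with biotin-labelled (HQ)5-HaloTag reader fusions (ATRX-ADD, ING2-PHD) then streptavidin-Alexa647, or with rabbit histone antibodies then anti-rabbit Alexa647. The mean 635 nm signal of the triplicate spots was scaled 0-1 between the lowest and highest values on each array.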

[2] = target: HaloTag-ING2 PHD (mouse Ing2 200-280)
Protocol: as §1

[3] = target: anti-H3K4me3 antibody ab8580
Protocol: as §1

[4] = target: anti-H3K9me3 antibody ab8898
Protocol: as §1

[5] = peptide modifications: H3T3ph H3K9me2, binder concentration: 1:2,000 dilution
[6] = peptide modifications: H3T3ph H3K9me2, binder concentration: 1:10,000 dilution
[7] = peptide modifications: H3T6ph H3K9ac, binder concentration: 1:2,000 dilution
[8] = peptide modifications: H3T6ph H3K9ac, binder concentration: 1:10,000 dilution
[9] = peptide modifications: H3T3ph H3K4me2, binder concentration: 1:2,000 dilution
[10] = peptide modifications: H3T3ph H3K4me2, binder concentration: 1:10,000 dilution
[11] = peptide modifications: H3S10ph, binder concentration: 1:2,000 dilution
[12] = peptide modifications: H3S10ph, binder concentration: 1:10,000 dilution
[13] = peptide modifications: H3R8me2s, binder concentration: 1:2,000 dilution
[14] = peptide modifications: H3R8me2s, binder concentration: 1:10,000 dilution
[15] = peptide modifications: H3T3ph H3K4me3, binder concentration: 1:2,000 dilution
[16] = peptide modifications: H3T3ph H3K4me3, binder concentration: 1:10,000 dilution
[17] = peptide modifications: H3T6ph H3K9me2, binder concentration: 1:2,000 dilution
[18] = peptide modifications: H3T6ph H3K9me2, binder concentration: 1:10,000 dilution
[19] = peptide modifications: H3T3ph, binder concentration: 1:2,000 dilution
[20] = peptide modifications: H3T3ph, binder concentration: 1:10,000 dilution
[21] = peptide modifications: H3T3ph H3K9me3, binder concentration: 1:2,000 dilution
[22] = peptide modifications: H3T3ph H3K9me3, binder concentration: 1:10,000 dilution
[23] = peptide modifications: H3T3ph H3K4me1, binder concentration: 1:2,000 dilution
[24] = peptide modifications: H3T3ph H3K4me1, binder concentration: 1:10,000 dilution

ARTKQTARKSTGG [H3 1-13 A R Tph K Q T A R Kme2 S T G G]
peptide microarray binding signal ([1]; peptide modifications: H3T3ph H3K9me2, binder concentration: 50 nM): 0.0107 ± 0.00063
peptide microarray binding signal ([1]; peptide modifications: H3T3ph H3K9me2, binder concentration: 500 nM): 0.0409 ± 0.02
peptide microarray binding signal ([2]; peptide modifications: H3T3ph H3K9me2, binder concentration: 10 nM): 0.0306 ± 0.0047
peptide microarray binding signal ([2]; peptide modifications: H3T3ph H3K9me2, binder concentration: 100 nM): 0.0365 ± 0.018
peptide microarray binding signal [3, 5]: 0.0117 ± 0.0018
peptide microarray binding signal [3, 6]: 0.0191 ± 0.0097
peptide microarray binding signal [4, 5]: 0.0295 ± 0.0016
peptide microarray binding signal [4, 6]: 0.013 ± 0.0018

ARTKQTARKSTGG [H3 1-13 A R T K Q Tph A R Kac S T G G]
peptide microarray binding signal ([1]; peptide modifications: H3T6ph H3K9ac, binder concentration: 50 nM): 0.00724 ± 0.00023
peptide microarray binding signal ([1]; peptide modifications: H3T6ph H3K9ac, binder concentration: 500 nM): 0.0156 ± 0.0012
peptide microarray binding signal ([2]; peptide modifications: H3T6ph H3K9ac, binder concentration: 10 nM): 0.0307 ± 0.002
peptide microarray binding signal ([2]; peptide modifications: H3T6ph H3K9ac, binder concentration: 100 nM): 0.0441 ± 0.0085
peptide microarray binding signal [3, 7]: 0.00995 ± 0.00061
peptide microarray binding signal [3, 8]: 0.00622 ± 0.00014
peptide microarray binding signal [4, 7]: 0.00527 ± 0.00089
peptide microarray binding signal [4, 8]: 0.00294 ± 0.00011

ARTKQTARKSTGG [H3 1-13 A R Tph Kme2 Q T A R K S T G G]
peptide microarray binding signal ([1]; peptide modifications: H3T3ph H3K4me2, binder concentration: 50 nM): 0.00555 ± 0.0001
peptide microarray binding signal ([1]; peptide modifications: H3T3ph H3K4me2, binder concentration: 500 nM): 0.00891 ± 0.00073
peptide microarray binding signal ([2]; peptide modifications: H3T3ph H3K4me2, binder concentration: 10 nM): 0.0132 ± 0.0013
peptide microarray binding signal ([2]; peptide modifications: H3T3ph H3K4me2, binder concentration: 100 nM): 0.0916 ± 0.0043
peptide microarray binding signal [3, 9]: 0.0195 ± 0.0045
peptide microarray binding signal [3, 10]: 0.024 ± 0.0033
peptide microarray binding signal [4, 9]: 0.0022 ± 0.00054
peptide microarray binding signal [4, 10]: 0.00185 ± 8e-05

ARTKQTARKSTGG [H3 1-13 A R T K Q T A R K Sph T G G]
peptide microarray binding signal ([1]; peptide modifications: H3S10ph, binder concentration: 50 nM): 0.00508 ± 8.1e-05
peptide microarray binding signal ([1]; peptide modifications: H3S10ph, binder concentration: 500 nM): 0.013 ± 0.00036
peptide microarray binding signal ([2]; peptide modifications: H3S10ph, binder concentration: 10 nM): 0.00233 ± 2.7e-05
peptide microarray binding signal ([2]; peptide modifications: H3S10ph, binder concentration: 100 nM): 0.0243 ± 0.00098
peptide microarray binding signal [3, 11]: 0.000321 ± 3.3e-06
peptide microarray binding signal [3, 12]: 0.000514 ± 5.5e-06
peptide microarray binding signal [4, 11]: 0.000362 ± 1.3e-05
peptide microarray binding signal [4, 12]: 0.000288

ARTKQTARKSTGG [H3 1-13 A R T K Q T A Rme2s K S T G G]
peptide microarray binding signal ([1]; peptide modifications: H3R8me2s, binder concentration: 50 nM): 0.007899 ± 6.4e-05
peptide microarray binding signal ([1]; peptide modifications: H3R8me2s, binder concentration: 500 nM): 0.0258 ± 0.00046
peptide microarray binding signal ([2]; peptide modifications: H3R8me2s, binder concentration: 10 nM): 0.0129 ± 0.00049
peptide microarray binding signal ([2]; peptide modifications: H3R8me2s, binder concentration: 100 nM): 0.0364 ± 0.027
peptide microarray binding signal [3, 13]: 0.00759 ± 0.0043
peptide microarray binding signal [3, 14]: 0.00302 ± 0.00087
peptide microarray binding signal [4, 13]: 0.0037 ± 0.00057
peptide microarray binding signal [4, 14]: 0.00254 ± 0.00038

ARTKQTARKSTGG [H3 1-13 A R Tph Kme3 Q T A R K S T G G]
peptide microarray binding signal ([1]; peptide modifications: H3T3ph H3K4me3, binder concentration: 50 nM): 0.00583 ± 0.0002
peptide microarray binding signal ([1]; peptide modifications: H3T3ph H3K4me3, binder concentration: 500 nM): 0.0119 ± 0.00039
peptide microarray binding signal ([2]; peptide modifications: H3T3ph H3K4me3, binder concentration: 10 nM): 0.0508 ± 0.0034
peptide microarray binding signal ([2]; peptide modifications: H3T3ph H3K4me3, binder concentration: 100 nM): 0.103 ± 0.049
peptide microarray binding signal [3, 15]: 0.277 ± 0.065
peptide microarray binding signal [3, 16]: 0.724 ± 0.2
peptide microarray binding signal [4, 15]: 0.055 ± 0.0067
peptide microarray binding signal [4, 16]: 0.017 ± 0.00063

ARTKQTARKSTGG [H3 1-13 A R T K Q Tph A R Kme2 S T G G]
peptide microarray binding signal ([1]; peptide modifications: H3T6ph H3K9me2, binder concentration: 50 nM): 0.00674 ± 3.8e-05
peptide microarray binding signal ([1]; peptide modifications: H3T6ph H3K9me2, binder concentration: 500 nM): 0.0151 ± 0.00044
peptide microarray binding signal ([2]; peptide modifications: H3T6ph H3K9me2, binder concentration: 10 nM): 0.0226 ± 0.0028
peptide microarray binding signal ([2]; peptide modifications: H3T6ph H3K9me2, binder concentration: 100 nM): 0.0292 ± 0.0053
peptide microarray binding signal [3, 17]: 0.00732 ± 0.0017
peptide microarray binding signal [3, 18]: 0.0124 ± 0.0021
peptide microarray binding signal [4, 17]: 0.0419 ± 0.0095
peptide microarray binding signal [4, 18]: 0.0174 ± 0.00085

ARTKQTARKSTGG [H3 1-13 A R Tph K Q T A R K S T G G]
peptide microarray binding signal ([1]; peptide modifications: H3T3ph, binder concentration: 50 nM): 0.01044 ± 0.0001
peptide microarray binding signal ([1]; peptide modifications: H3T3ph, binder concentration: 500 nM): 0.0136 ± 0.0015
peptide microarray binding signal ([2]; peptide modifications: H3T3ph, binder concentration: 10 nM): 0.0146 ± 0.00026
peptide microarray binding signal ([2]; peptide modifications: H3T3ph, binder concentration: 100 nM): 0.0137 ± 0.0036
peptide microarray binding signal [3, 19]: 0.00119 ± 5e-05
peptide microarray binding signal [3, 20]: 0.002568 ± 2.3e-05
peptide microarray binding signal [4, 19]: 0.00137 ± 6.5e-05
peptide microarray binding signal [4, 20]: 0.002998 ± 2.6e-05

ARTKQTARKSTGG [H3 1-13 A R Tph K Q T A R Kme3 S T G G]
peptide microarray binding signal ([1]; peptide modifications: H3T3ph H3K9me3, binder concentration: 50 nM): 0.0613 ± 0.011
peptide microarray binding signal ([1]; peptide modifications: H3T3ph H3K9me3, binder concentration: 500 nM): 0.122 ± 0.03
peptide microarray binding signal ([2]; peptide modifications: H3T3ph H3K9me3, binder concentration: 10 nM): 0.0186 ± 0.0018
peptide microarray binding signal ([2]; peptide modifications: H3T3ph H3K9me3, binder concentration: 100 nM): 0.0397 ± 0.0029
peptide microarray binding signal [3, 21]: 0.122 ± 0.066
peptide microarray binding signal [3, 22]: 0.0819 ± 0.021
peptide microarray binding signal [4, 21]: 0.459 ± 0.036
peptide microarray binding signal [4, 22]: 0.387 ± 0.046

ARTKQTARKSTGG [H3 1-13 A R Tph Kme Q T A R K S T G G]
peptide microarray binding signal ([1]; peptide modifications: H3T3ph H3K4me1, binder concentration: 50 nM): 0.00492 ± 0.00024
peptide microarray binding signal ([1]; peptide modifications: H3T3ph H3K4me1, binder concentration: 500 nM): 0.0238 ± 0.013
peptide microarray binding signal ([2]; peptide modifications: H3T3ph H3K4me1, binder concentration: 10 nM): 0.00376 ± 0.00014
peptide microarray binding signal ([2]; peptide modifications: H3T3ph H3K4me1, binder concentration: 100 nM): 0.021 ± 0.002
peptide microarray binding signal [3, 23]: 0.021 ± 0.0064
peptide microarray binding signal [3, 24]: 0.00765 ± 0.0012
peptide microarray binding signal [4, 23]: 0.00298 ± 0.00034
peptide microarray binding signal [4, 24]: 0.0015 ± 5.1e-05
